Compound activity from PubChem BioAssay.
PI5P4Ka inh – blocks human PI5P4K alpha kinase activity; PI5P4Kalpha enzyme, ADP-Glo luminescence, 60 min; stronger effect = lower value; max response, %; actives 1.2% (n = 330,000); AID 652105; active means max response of -50% or lower; inconclusive means between -30% and -50%; inactive means -30% or higher; further: value at the top dose of about 77 µM
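Quantitative HTS of the MLSMR library against PI5P4Kalpha with substrate. ATP added last at 5 microM final; room temperature, 60 minutes. Remaining ATP depleted, ADP converted and read as luminescence.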
PI4K2A inh – PI4K2A (human) kinase inhibition; purified PI4K2A, ADP-Glo luminescence, 1 h; stronger effect = lower value; AID 1346378; actives 0.13% (n = 420,000); Q9BTU6; activity change, negative = inhibition, % at 76.9 µM; in the data active means activity change below about -50%; inconclusive means mostly about -30% to -49%
Target sequence (Q9BTU6 whole entry, looked up): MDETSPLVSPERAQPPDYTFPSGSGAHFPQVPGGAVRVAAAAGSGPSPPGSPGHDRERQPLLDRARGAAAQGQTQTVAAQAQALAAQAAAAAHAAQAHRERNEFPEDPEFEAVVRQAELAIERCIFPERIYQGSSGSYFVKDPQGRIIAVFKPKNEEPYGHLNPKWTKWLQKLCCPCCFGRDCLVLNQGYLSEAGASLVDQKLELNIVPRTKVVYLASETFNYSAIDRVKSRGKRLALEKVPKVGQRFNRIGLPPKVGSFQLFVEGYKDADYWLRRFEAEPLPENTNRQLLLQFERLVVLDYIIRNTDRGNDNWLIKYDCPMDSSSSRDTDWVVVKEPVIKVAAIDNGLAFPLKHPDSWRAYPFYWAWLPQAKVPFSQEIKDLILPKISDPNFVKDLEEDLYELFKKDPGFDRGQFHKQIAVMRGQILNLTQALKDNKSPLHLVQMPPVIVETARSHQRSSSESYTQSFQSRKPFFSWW
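In this quantitative HTS, ADP production by PI4K2A was quantified luminescently after 1 h at ambient temperature; 100 microM adenosine served as plate-quality control.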
Six1-Eya2 blk – Six1/Eya2 interaction inhibition; AID 651725; actives 0.56% (n = 360,000); activity change, % (no concentration beside the values); AlphaScreen GST-Six1/His-Eya2 binding, biochemical; stronger effect = lower value
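Six1/Eya2 binding was read as AlphaScreen signal after compounds were pinned into GST-Six1 plus His-tagged Eya2 (5X stock 250/500 nM) in pH 8.0 Tris/NaCl/TCEP buffer, beads added, then incubated 1 h, 37 C, dark.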
pAkt inh – Akt phosphorylation inhibition; AID 651550; activity change, % for hits at 50 µM; Neuro2A IGF-stimulated pAkt S473 HTRF, 20 min; stronger effect = lower value; actives 0.32% (n = 360,000); in the data active means activity change below about -80%; inconclusive means mostly about -51% to -80%
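Neuro2A cells (4,500/well, DMEM with 0.5% FBS) were treated with compound at a single 50 µM final concentration, stimulated with 6 nM IGF for 20 min at 37 °C, and lysed. Phospho-Akt Ser473 was read by HTRF as 665/615 ratio ×10^4.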
CtBP-E1A blk – CtBP/E1A binding inhibition; activity change, % (test concentration not listed); actives 0.49% (n = 340,000); AlphaScreen GST-E1A/His-CtBP binding, 1536-well; stronger effect = lower value
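AlphaScreen with 125 nM GST-E1A and 125 nM His-CtBP (5X stocks) in Tris pH 8.0, 300 mM NaCl, BSA, Tween 20, TCEP. Compounds preincubated 2 h at 37 deg C, then glutathione donor/nickel acceptor beads added for 1 h at 37 deg C in dark.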
Each line names hits and unclear results; the compound was inactive in the other large screens. The list is not random: actives were taken first. Their share in the collection is about 1.8%. Unless noted, no stated cut-off is given here; in the data, active means activity change below about -65%; inconclusive means mostly about -30% to -63%; inactive means weaker than that.

CCOc1ccc(-n2c(C)cc(/C=C3/C(=N)N4C(=NC3=O)SN=C4S(C)(=O)=O)c2C)cc1	PI5P4Ka inh -64 (no result: CtBP-E1A blk)
Cn1c(=O)[nH]c(=O)c2c1nc(OC(=O)c1ccccc1)n2CC(O)COc1ccc(F)cc1 (configuration not stated)	none (no result: PI5P4Ka inh)
O=C(CNC(=O)c1cccs1)N/N=C/c1ccc(O)cc1O	Six1-Eya2 blk -86, CtBP-E1A blk inconclusive
COc1cccc(CN(C)C(=O)c2cc(S(=O)(=O)NC3CCCCC3)ccc2C)c1	none
CCn1c(SCc2ccc(C(=O)Nc3nccs3)cc2)nnc1-c1ccc(NC(C)=O)cc1	Six1-Eya2 blk inconclusive, pAkt inh -107.4%, CtBP-E1A blk inconclusive
Cc1ccc(NC(=O)CSc2n[nH]c(-c3ccccn3)n2)cc1	Six1-Eya2 blk -77, CtBP-E1A blk -90
COc1ccc(C2CC(c3ccccc3)=NN2C(=O)COC(=O)c2cccnc2)cc1 (configuration not stated)	none
Cc1cc(C(=O)N/N=C/c2cccc([N+](=O)[O-])c2O)n[nH]1	PI5P4Ka inh inconclusive, Six1-Eya2 blk -91 (no result: CtBP-E1A blk)
S=c1[nH]nc(-c2cc3c(s2)-c2ccccc2CC3)o1	PI5P4Ka inh -89
NNC(=O)c1cc2ccccc2cc1O	PI5P4Ka inh -52.4
CCc1sc(C(=O)Nc2nc(-c3ccccn3)cs2)cc1C	Six1-Eya2 blk -67, CtBP-E1A blk -90
CCCN1C(=O)c2ccc(C(=O)Nc3cc(C)ccc3O)cc2C1=O	PI4K2A inh -55.8
OCCN1CCN(Cc2cc(Cl)c3cccnc3c2O)CC1	Six1-Eya2 blk -90, CtBP-E1A blk -95 (no result: PI5P4Ka inh)
O=S(=O)(Nc1cc(S(=O)(=O)N2CCCC2)ccc1O)c1ccc(Cl)s1	none
N=C1/C(=C\c2ccc(OC(=O)c3ccco3)cc2)C(=O)N=C2SC(N3CCCCC3)=NN12	PI5P4Ka inh -52, CtBP-E1A blk inconclusive
O=C(NCCO)c1ccc2c(c1)S(=O)(=O)c1ccccc1C2=O	none
Cc1ccc(S(=O)(=O)n2nc(OC(=O)c3c(-c4ccccc4Cl)noc3C)cc2N)cc1	PI5P4Ka inh inconclusive
O=C(NNC(=S)NC(=O)c1ccco1)c1ccc(NC(=O)c2ccccc2)cc1	none (no result: CtBP-E1A blk)
O=C(COC(=O)COc1ccccc1)Nc1ncc([N+](=O)[O-])s1	PI5P4Ka inh -53
CCOC(=O)C(=O)Nc1nnc(CCc2ccccc2)s1	PI5P4Ka inh -66
OC[C@@H](O)[C@H](O)[C@H](O)[C@@H](O)CO	none (no result: PI5P4Ka inh, Six1-Eya2 blk, pAkt inh, CtBP-E1A blk)
CCOc1c(O)ccc(/C=C2\SC(=S)NC2=O)c1[N+](=O)[O-]	PI5P4Ka inh -101
CCOC(=O)c1cnn(-c2cc(C)c3ccccc3n2)c1N	pAkt inh -133%
O=C(Nc1cccc(Br)c1)c1ccc2nc(N3C(=O)CCC3=O)sc2c1	PI5P4Ka inh -58
CC1CCCN(C(=O)Cn2c3ccccc3c3nc4n(c(=O)c32)CCS4)C1 (configuration not stated)	none
CC12CCC(C/C1=N/OC(=O)c1cccc([N+](=O)[O-])c1)C2(C)C (configuration not stated)	none
CN(C)c1ccc(/C=C(\C#N)c2ccccc2)cc1	Six1-Eya2 blk inconclusive (no result: CtBP-E1A blk)
Cc1ccccc1S(=O)(=O)NNC(=O)C(=O)NNc1ccccn1	Six1-Eya2 blk -81.7, CtBP-E1A blk -71.2
CCCCNC(=S)N/N=C/c1ccc(C#N)cc1	PI5P4Ka inh -73
COCCN1CCN(C(=O)C2CCC(=O)N(CCCc3ccccc3)C2)CC1 (configuration not stated)	none
Cc1cc(C)c2c(c1)/C(=N/NC(=O)c1ccc(O)cc1)CCC2	none
CN(C(=O)CN1C(=O)NC(C)(c2cccc(Br)c2)C1=O)C1CCCCC1 (configuration not stated)	none
Cc1nnc(SCC(=O)N/N=C/c2cc(Cl)c(O)c(Cl)c2)s1	PI5P4Ka inh -79
COCCN1Cc2cccc(C(=O)Nc3cccc(OC)c3)c2C1=O	none
N#CC1=C2SCN(Cc3ccco3)CN2C(=O)CC1c1ccc(Cl)cc1 (configuration not stated)	PI5P4Ka inh inconclusive
COc1ccc([N+](=O)[O-])cc1N(CC(=O)NCc1ccco1)S(C)(=O)=O	none
Cc1cccc(Oc2ncnc(N)c2[N+](=O)[O-])c1C	none
Cc1cc(C(=O)NNC(=S)NC(=O)/C=C/c2ccccc2Cl)n[nH]1	Six1-Eya2 blk -91, CtBP-E1A blk -99 (no result: PI5P4Ka inh)
CC1CCN(C2=C(NS(=O)(=O)c3ccc(Cl)cc3)C(=O)c3ccccc3C2=O)CC1	CtBP-E1A blk inconclusive
Cc1cc(=O)[nH]c(NN=Cc2cc(Br)ccc2O)n1	Six1-Eya2 blk -89, CtBP-E1A blk -94
O=C(CCn1c(=O)sc2ccccc21)NC1CCCCC1	none
O=C(N/N=C/C(Cl)=C\c1ccccc1)c1cnccn1	Six1-Eya2 blk inconclusive, CtBP-E1A blk -85
Cn1c(=O)[nH]c(=O)c2c1nc(OC(=O)c1ccccc1)n2CC(O)COc1ccccc1 (configuration not stated)	pAkt inh -126.1%
CS(=O)(=O)N(Cc1ccccc1)c1ccc(C(=O)NCC2CCCO2)cc1 (configuration not stated)	none (no result: PI5P4Ka inh)
COc1ccc2c(c1)c1ccc3c(c1n2C)C(=O)C=CC3=O	PI5P4Ka inh -73.9, Six1-Eya2 blk -68.7 (no result: CtBP-E1A blk)
Cn1c2ccccc2c2cc(/C=N/NC(=O)c3cc(O)cc(O)c3)ccc21	PI5P4Ka inh -74, Six1-Eya2 blk inconclusive, CtBP-E1A blk inconclusive
COc1ccc(CCNC(=O)C2(c3cccs3)CCOCC2)cc1	none (no result: PI5P4Ka inh, Six1-Eya2 blk, pAkt inh, CtBP-E1A blk)
CC(C(=O)N1CCc2ccccc21)N(C)CC(=O)Nc1cccc(F)c1 (configuration not stated)	none
C=CC1=C(C(=O)O)N2C(=O)[C@@H](NC(=O)/C(=N\O)c3csc(N)n3)[C@H]2SC1 (stereo in doubt)	PI5P4Ka inh inconclusive, Six1-Eya2 blk -90, CtBP-E1A blk -85
CCN1C(=O)N(C)C2(c3ccccc3)N(C)C(=O)N(C)C12c1ccccc1 (configuration not stated)	none
Cc1cccc(N=C2NC(=O)/C(=C/C=C/c3ccco3)S2)c1C	PI5P4Ka inh -80, Six1-Eya2 blk inconclusive
CC1(C)CN(Cc2ccccc2)C(=O)[C@H]1CC(=O)Nc1ccc(Br)cc1	none
CCCN(C(=O)c1cc2c(s1)-c1ccccc1OC2)c1ccccc1F	none (no result: PI5P4Ka inh, Six1-Eya2 blk, pAkt inh, CtBP-E1A blk)
CCCCC(CC)C(=O)Nc1cc([N+](=O)[O-])ccc1F (configuration not stated)	none
O=C(NC(=S)NCCC1=CCCCC1)c1ccccc1Br	PI5P4Ka inh -54
COc1cc(N=c2oc3c(C)ncc(CO)c3cc2C(N)=O)cc(OC)c1OC	Six1-Eya2 blk -79
O=C(CNC(=O)c1cccc(Br)c1)N/N=C/c1cc(Br)cc(Br)c1O	PI5P4Ka inh inconclusive, CtBP-E1A blk inconclusive
Cc1cccc(NC(=O)CCCCCN2C(=O)c3ccccc3C2=O)n1	none
CN(C)C1CCN(Cc2cc(COCc3ccccc3)c3cccnc3c2O)C1 (configuration not stated)	none (no result: PI5P4Ka inh, Six1-Eya2 blk, pAkt inh, CtBP-E1A blk)
O=C(CN1CCCN(Cc2ccccc2Cl)S1(=O)=O)NCc1ccccc1	none (no result: PI5P4Ka inh, Six1-Eya2 blk, pAkt inh, CtBP-E1A blk)
